Assay results from PubChem BioAssay (Tox21).
Records with an inconclusive call do not appear. Active and inactive are the calls of the source. Unless noted, calls follow the shape of the dose curve; as a rule, active = well fitted curve in the direction sought with a large enough effect in the repeat runs; inconclusive = weak or mixed curves; inactive = no such curve, though single readings can be large; an effect the other way counts as inactive or inconclusive.

Tests used:
[1] = qHTS assay to identify small molecule agonists of the vitamin D receptor (VDR) signaling pathway - cell viability counter screen (AID 743224); also: series mostly up to about 63 µM; nearly all actives have a fitted effect of over 50% in size
How it was run: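 VDR-bla cell line, quantitative HTS format; 16 h compound incubation (37C, 5% CO2); ATP-based CellTiter-Glo luminescence measured in the reporter assay wells.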

[2] = qHTS assay to identify small molecule antagonists of the vitamin D receptor (VDR) signaling pathway - cell viability counter screen (AID 743225); also: nearly all actives have a fitted effect of over 50% in size
How it was run: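 VDR-bla HEK 293T cells, 4 h pre-incubation at 37C, then compound plus 1-alpha,25-dihydroxyvitamin D3 (3 nM final) for 16 h. After the beta-lactamase FRET read, CellTiter-Glo was added to the same wells; luminescence after 30 min at room temperature.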

[3] = qHTS assay to identify small molecule agonists of the NFkB signaling pathway (AID 1159509; active = well fitted curve in the direction sought with a large enough effect in the signal ratio in the repeat runs, not every such curve was filed as active; the % refers to the signal ratio; also: series mostly up to about 61 µM)
How it was run: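 NFkB-bla ME-180 cells carry a beta-lactamase reporter under an NF-kB response element. They were plated overnight, then exposed to compounds for 5 h at 37 C. Read-out is LiveBLAzer FRET after 1.5 hr at room temperature (405 nm excitation; 460/530 nm emission).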

[4] = qHTS assay to identify small molecule agonists of the NFkB signaling pathway - cell viability counter screen (AID 1159515; calls by dose curve; also: series mostly up to about 61 µM; nearly all actives have a fitted effect of over 55% in size)
How it was run: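 Viability in NFkB-bla ME-180 cells was measured by CellTiter-Glo luminescence, 30 min room temperature, in wells already treated 5 hr with compounds and read for reporter FRET.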

[5] = qHTS assay to identify small molecule agonists of the endoplasmic reticulum stress response signaling pathway (AID 1159516; active = well fitted activation curve with a large enough effect in the signal ratio in the repeat runs, not every such curve was filed as active; the % refers to the signal ratio)
How it was run: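 ER stress element reporter (bla) in HeLa. 1,500 cells/well, overnight attachment; 5 hr compound; 2 hr RT substrate; dual-emission fluorescence.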

[6] = qHTS assay to identify small molecule agonists of the endoplasmic reticulum stress response signaling pathway - cell viability counter screen (AID 1159517; calls by dose curve;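 also: HeLa cells carrying an ER stress response element beta-lactamase reporter; series mostly up to about 61 µM; nearly all actives have a fitted effect of over 50% in size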)
How it was run: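 HeLa cells carrying an ESRE-driven beta-lactamase reporter receive compound for 5 hr at 37 C. Cell viability is then gauged with CellTiter-Glo by luminescence, 30 min at room temperature.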

[7] = qHTS assay to identify small molecule antagonists of the retinoid-related orphan receptor gamma (ROR-gamma) signaling pathway - cell viability counter screen (AID 1159520); also: nearly all actives have a fitted effect of over 50% in size
How it was run: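 Cytotoxicity was read from cellular ATP (CellTiter-Glo luminescence) after 16 hr at 37 C with 1 uM doxycycline induction. The inducer was added 2 hr after compound transfer to Tet-on ROR gamma CHO cells.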

[8] = qHTS assay to identify small molecule agonists of the AP-1 signaling pathway - cell viability counter screen (AID 1159525; calls by dose curve; also: nearly all actives have a fitted effect of over 55% in size)
How it was run: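 Luminescent ATP readout (Cell Titer Glo, 30 min RT), normalised to DMSO and tetra n-octyl ammonium bromide controls. Cells were ME-180 AP-1-bla in 0.5% dialyzed FBS Opti-MEM, with a 5 h, 37 °C compound exposure.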

[9] = qHTS assay to identify small molecule agonists of the AP-1 signaling pathway (AID 1159526; calls by dose curve)
[10] = target: Retinoic acid receptor RXR-alpha (Homo sapiens) (UniProt P19793); assay: qHTS assay to identify small molecule agonists of the RXR signaling pathway (AID 1159527; calls by dose curve; also: nearly all actives have a fitted effect of over 35% in size)
How it was run: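 GeneBLAzer RXR-alpha-UAS-bla HEK 293T cells in medium with 2% charcoal-stripped FBS, pre-incubated 5 hr at 37 C, then exposed to compounds 16 hr. Beta-lactamase reporter read by FRET substrate, 2 hr room temperature, 460/530 nm emission.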

[11] = qHTS assay to identify small molecule agonists of the RXR signaling pathway - cell viability counter screen (AID 1159529)
How it was run: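 RXR-alpha-UAS-bla HEK 293T cells in medium with 2% charcoal-stripped FBS were preincubated 5 hr, then exposed to compounds for 16 hr at 37 C. Viability was read as CellTiter-Glo luminescence after 30 min at room temperature.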

[12] = qHTS assay to identify small molecule antagonists of the retinoid acid receptor (RAR) signaling pathway - cell viability counter screen (AID 1159551); also: nearly all actives have a fitted effect of over 35% in size
How it was run: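 Following overnight attachment, C3RL4 reporter cells received DMSO-dissolved compounds and then retinol (1 uM final). Six hours later at 37 C, ATP content was measured by CellTiter-Glo luminescence.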

[13] = qHTS assay to identify small molecule antagonists of the retinoic acid receptor (RAR) signaling pathway (AID 1159552; also: nearly all actives have a fitted effect of over 50% in size)
How it was run: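 RARE-luc C3RL4 cells; cpds + 1 uM (final) retinol, 6 hr, 37 C/5% CO2; luciferase reagent, 30 min RT, luminescence readout. Inhibitors of retinol-driven signal scored.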

[14] = target: Nuclear receptor ROR-gamma (Homo sapiens) (UniProt P51449); assay: qHTS assay to identify small molecule antagonists of the retinoid-related orphan receptor gamma (ROR-gamma) signaling pathway (AID 1159521)
How it was run: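 Tet-on RORγ CHO cells carrying a ROR response element–luciferase reporter were pretreated with compounds for 2 h, then induced with 1 uM (final) doxycycline hyclate for 16 h at 37 C. Antagonism was read as decreased ONE-Glo luminescence.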

[15] = qHTS assay to identify small molecule agonists of the retinoic acid receptor (RAR) signaling pathway (AID 1159553)
How it was run: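 Cell line C3RL4, RARE luciferase reporter. Treatment: compounds in DMSO, 6 hr, 37 C, 5% CO2, after overnight plating. Detection: luminescence, 30 min RT after reagent.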

[16] = qHTS assay to identify small molecule antagonists of the estrogen related receptor (ERR) signaling pathway - cell viability counter screen (AID 1224818);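 also: series mostly up to about 46 µM; viability measured after 17.5 h of compound exposure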
How it was run: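 Here, ERR cells are plated at 2,000 cells per well, allowed 6 h to attach, and treated with compounds in DMSO for 17.5 h at 37 C. CellTiter-Fluor is then added and fluorescence read after 30 min.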

[17] = qHTS assay to identify small molecule antagonists of the estrogen related receptor signaling pathway with the pleiotropic PPARgamma coactivator (PGC) cell viability counter screen (AID 1224822;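 also: series mostly up to about 46 µM; viability read after 17.5 h compound exposure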)
How it was run: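 qHTS format, DMSO compound stocks pin-transferred onto PGC/ERR cells 6 h after plating; 17.5 h exposure at 37 C, then CellTiter-Fluor fluorescence.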

Measured: Potency

Retinoic acid receptor RXR-alpha (Homo sapiens), sequence (P19793 whole entry, looked up): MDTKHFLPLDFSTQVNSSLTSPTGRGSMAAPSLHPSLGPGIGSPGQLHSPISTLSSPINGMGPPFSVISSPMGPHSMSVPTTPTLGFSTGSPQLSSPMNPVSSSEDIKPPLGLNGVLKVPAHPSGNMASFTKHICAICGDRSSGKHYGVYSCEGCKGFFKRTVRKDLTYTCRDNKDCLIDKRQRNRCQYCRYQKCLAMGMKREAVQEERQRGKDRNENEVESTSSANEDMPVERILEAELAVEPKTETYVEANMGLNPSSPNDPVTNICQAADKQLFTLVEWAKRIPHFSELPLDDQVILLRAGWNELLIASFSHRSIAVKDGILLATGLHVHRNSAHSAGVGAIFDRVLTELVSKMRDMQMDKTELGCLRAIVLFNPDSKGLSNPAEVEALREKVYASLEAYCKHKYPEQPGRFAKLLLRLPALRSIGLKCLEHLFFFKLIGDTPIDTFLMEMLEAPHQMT

NC(=O)c1ccc([N+](=O)[O-])cc1
not listed: [14] | [15] | [16] | [17]
inactive: all other assays above

C=COCC1CCC(CO)CC1 (configuration not stated)
not listed: [2] | [6] | [16] | [17]
inactive: all other assays above

CO/N=C(/C(=O)N[C@@H]1C(=O)N2C(C(=O)OCOC(=O)C(C)(C)C)=C(C)CS[C@H]12)c1csc(N)n1
not listed: [1] | [14] | [16] | [17]
inactive: all other assays above

N=c1nc(N2CCCCC2)cc(N)n1O
not listed: [6]
inactive: all other assays above

CCN(Cc1ccncc1)C(=O)C(CO)c1ccccc1 (configuration not stated)
not listed: [14] | [15]
inactive: all other assays above

FC1(F)C(F)(F)C(F)(F)C2(F)C(F)(F)C(F)(F)C(F)(F)C(F)(F)C2(F)C1(F)F (configuration not stated)
not listed: [11] | [14] | [16] | [17]
inactive: all other assays above

O=S(O)CO
not listed: [14] | [16] | [17]
inactive: all other assays above

CC(C)(CC(=O)O)C(=O)O
not listed: [2] | [14] | [15] | [16] | [17]
inactive: all other assays above

Cc1nc2c([nH]1)c(=O)n(C)c(=O)n2Cc1ccco1
not listed: [2] | [6]
inactive: all other assays above

CC1=CC(C)C(C=O)CC1 (configuration not stated)
not listed: [14] | [15] | [16] | [17]
inactive: all other assays above
